log2 fold change data for 15 targets are collected here from the supplement of paper PMC10849652.

What all share (experiment): log2 fold change, soluble protein after heating vs DMSO (PISA); higher = thermal stabilisation; K562 lysate, 10 uM; active = over 0.2 and 3.5 SD of the protein, either way, in both replicates (recomputed)
Compound in test [1]: C#Cc1cccc(Nc2ncnc3cc(OCCOC)c(OCCOC)cc23)c1 [erlotinib]
The method in brief:
(§1)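 Soluble protein was defined as the supernatant remaining after 21,000xg for 90 min, following pooling of heated aliquots and adjustment to 0.5% NP-40 at 4°C. Before that, crude K562 extract at 1 mg/mL protein in PBS pH 7.4 with 1 mM MgCl2 was treated with 10 μM compound for 30 min and heated for 3 min across 48°C-58°C. Quantification used TMTpro 16plex LC-MS/MS with channel sums equalised, and values are log-two fold changes in thermal stability relative to solvent controls from duplicates.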

Compound in test [2]: C/C(=N\NC(=O)C1=CC(=CC=C1)S(=O)(=O)N2CCOCC2)/C3=C(C=CC(=C3)Cl)O
A digest of the protocol:
as §1

Compound in test [3]: C1=CC(=CC=C1C2=NC3=C(N2)C=C(C=C3)C(=O)N)OC4=CC=C(C=C4)Cl
The method in brief: as §1

Compound in test [4]: C1=CC2=C(C=CC(=C2)/C=C\3/C(=O)NC(=NCC4=CC=CS4)S3)N=C1
The method in brief:
as §1

Compound in test [5]: C1=CC2=NC=CN=C2C=C1/C=C/3\C(=O)NC(=O)S3
The method in brief:
as §1

Compound in test [6]: C1=CC=C(C=C1)C2=NC(=C(N2)C3=CC=NC=C3)C4=CC(=C(C=C4)Cl)O
A digest of the protocol:
as §1

Compound in test [7]: C1=CC=C2C(=C1)C3=NNC4=CC=CC(=C43)C2=O
A digest of the protocol:
as §1

Compound in test [8]: C1CCN(C1)C(=O)NC2=CC=CC(=C2)NC3=NC=C(C(=N3)NCCC4=CN=CN4)Br
A digest of the protocol:
as §1

Compound in test [9]: C1CN(CCC1(CC2=CC=C(C=C2)Cl)N)C3=NC=NC4=C3C=CN4
A digest of the protocol:
as §1

Compound in test [10]: C1COCCN1CCN2C3=CC=CC=C3N=C2NC(=O)C4=CC(=CC=C4)[N+](=O)[O-] [IRAK-1-4 Inhibitor I]
A digest of the protocol:
as §1

The full data set covers some 8,800 targets. This sample favours those with a hit. About 0.5% of all pairs of compound and target were hits. Values without a mark were called inactive.

Sequence of UniProt O95870 (O95870 whole entry, looked up): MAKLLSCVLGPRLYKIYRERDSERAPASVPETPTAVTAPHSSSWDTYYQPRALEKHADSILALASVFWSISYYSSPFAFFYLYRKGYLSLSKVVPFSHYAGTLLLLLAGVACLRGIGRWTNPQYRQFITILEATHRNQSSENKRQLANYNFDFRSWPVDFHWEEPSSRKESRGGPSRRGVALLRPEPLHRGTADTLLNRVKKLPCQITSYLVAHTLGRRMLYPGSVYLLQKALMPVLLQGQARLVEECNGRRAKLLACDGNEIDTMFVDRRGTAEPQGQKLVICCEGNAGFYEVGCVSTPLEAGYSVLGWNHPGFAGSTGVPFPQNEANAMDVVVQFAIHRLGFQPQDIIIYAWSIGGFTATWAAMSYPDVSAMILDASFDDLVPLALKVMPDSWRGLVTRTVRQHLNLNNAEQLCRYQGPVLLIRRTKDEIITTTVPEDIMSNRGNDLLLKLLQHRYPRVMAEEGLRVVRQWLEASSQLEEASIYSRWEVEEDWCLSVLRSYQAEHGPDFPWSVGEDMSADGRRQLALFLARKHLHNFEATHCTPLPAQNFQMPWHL
Sequence of UniProt P52895 (P52895 whole entry, looked up): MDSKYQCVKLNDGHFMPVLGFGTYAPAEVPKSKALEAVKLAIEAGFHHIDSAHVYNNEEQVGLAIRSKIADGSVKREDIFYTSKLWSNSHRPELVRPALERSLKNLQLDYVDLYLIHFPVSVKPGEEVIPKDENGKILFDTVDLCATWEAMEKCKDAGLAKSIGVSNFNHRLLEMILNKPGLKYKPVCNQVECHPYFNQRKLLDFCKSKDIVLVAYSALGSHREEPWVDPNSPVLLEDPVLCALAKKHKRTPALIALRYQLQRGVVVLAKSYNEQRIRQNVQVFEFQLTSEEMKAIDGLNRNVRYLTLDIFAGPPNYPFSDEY
Sequence of UniProt Q9UG63 (Q9UG63 whole entry, looked up): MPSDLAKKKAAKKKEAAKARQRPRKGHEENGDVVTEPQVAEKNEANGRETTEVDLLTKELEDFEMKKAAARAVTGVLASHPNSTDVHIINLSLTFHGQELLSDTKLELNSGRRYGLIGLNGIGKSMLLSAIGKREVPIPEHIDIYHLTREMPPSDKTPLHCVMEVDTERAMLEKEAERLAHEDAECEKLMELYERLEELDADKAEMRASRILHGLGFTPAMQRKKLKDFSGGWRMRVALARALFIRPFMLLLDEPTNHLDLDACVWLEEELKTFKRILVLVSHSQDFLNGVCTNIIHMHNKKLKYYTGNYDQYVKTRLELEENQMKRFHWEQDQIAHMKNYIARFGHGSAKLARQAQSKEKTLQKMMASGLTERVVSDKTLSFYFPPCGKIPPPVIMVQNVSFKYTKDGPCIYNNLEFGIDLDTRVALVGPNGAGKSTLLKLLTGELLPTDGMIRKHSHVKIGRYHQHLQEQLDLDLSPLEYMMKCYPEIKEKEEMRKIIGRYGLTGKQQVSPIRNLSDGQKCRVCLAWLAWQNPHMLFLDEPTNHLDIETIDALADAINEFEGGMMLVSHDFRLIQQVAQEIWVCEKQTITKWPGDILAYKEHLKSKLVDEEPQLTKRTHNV
Sequence of UniProt Q9BXX2 (Q9BXX2 whole entry, looked up): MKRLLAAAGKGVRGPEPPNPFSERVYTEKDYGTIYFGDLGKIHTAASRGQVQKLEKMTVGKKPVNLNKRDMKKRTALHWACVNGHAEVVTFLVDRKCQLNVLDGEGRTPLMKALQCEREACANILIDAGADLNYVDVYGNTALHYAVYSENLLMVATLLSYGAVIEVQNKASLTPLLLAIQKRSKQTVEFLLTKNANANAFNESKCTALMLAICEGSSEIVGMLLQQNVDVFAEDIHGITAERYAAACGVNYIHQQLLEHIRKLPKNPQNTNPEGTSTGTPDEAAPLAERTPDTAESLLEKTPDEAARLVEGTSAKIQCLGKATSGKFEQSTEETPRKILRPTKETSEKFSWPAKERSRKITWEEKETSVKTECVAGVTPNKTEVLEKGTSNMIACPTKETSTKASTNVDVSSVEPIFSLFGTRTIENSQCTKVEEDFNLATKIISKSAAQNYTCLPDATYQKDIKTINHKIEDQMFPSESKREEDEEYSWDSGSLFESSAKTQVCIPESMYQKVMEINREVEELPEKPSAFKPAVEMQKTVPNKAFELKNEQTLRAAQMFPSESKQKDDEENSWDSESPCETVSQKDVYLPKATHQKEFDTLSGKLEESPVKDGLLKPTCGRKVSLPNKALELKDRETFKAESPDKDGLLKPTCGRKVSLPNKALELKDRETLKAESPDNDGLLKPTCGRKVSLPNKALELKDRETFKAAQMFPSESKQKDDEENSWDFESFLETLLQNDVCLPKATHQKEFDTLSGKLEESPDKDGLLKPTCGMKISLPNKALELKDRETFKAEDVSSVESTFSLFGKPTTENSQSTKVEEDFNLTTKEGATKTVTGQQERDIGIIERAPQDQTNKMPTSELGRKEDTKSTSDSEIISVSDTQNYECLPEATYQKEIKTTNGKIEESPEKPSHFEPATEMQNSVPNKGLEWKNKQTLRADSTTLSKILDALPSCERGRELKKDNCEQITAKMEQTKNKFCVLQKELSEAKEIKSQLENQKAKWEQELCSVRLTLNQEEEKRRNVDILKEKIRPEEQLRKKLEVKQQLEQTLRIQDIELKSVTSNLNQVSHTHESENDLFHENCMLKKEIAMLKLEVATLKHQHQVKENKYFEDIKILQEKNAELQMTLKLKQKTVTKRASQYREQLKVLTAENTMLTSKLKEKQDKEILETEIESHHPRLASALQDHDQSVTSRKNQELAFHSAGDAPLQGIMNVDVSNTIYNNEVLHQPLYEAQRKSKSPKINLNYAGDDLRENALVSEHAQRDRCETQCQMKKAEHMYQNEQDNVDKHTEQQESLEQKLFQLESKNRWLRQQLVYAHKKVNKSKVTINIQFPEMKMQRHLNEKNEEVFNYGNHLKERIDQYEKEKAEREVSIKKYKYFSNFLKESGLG
Sequence of UniProt Q9NRW3 (Q9NRW3 whole entry, looked up): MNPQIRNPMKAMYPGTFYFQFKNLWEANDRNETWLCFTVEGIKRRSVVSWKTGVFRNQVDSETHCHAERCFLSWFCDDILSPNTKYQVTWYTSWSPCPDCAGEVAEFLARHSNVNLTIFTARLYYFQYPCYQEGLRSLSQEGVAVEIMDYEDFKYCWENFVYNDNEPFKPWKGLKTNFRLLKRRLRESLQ
Sequence of UniProt Q99943 (Q99943 whole entry, looked up): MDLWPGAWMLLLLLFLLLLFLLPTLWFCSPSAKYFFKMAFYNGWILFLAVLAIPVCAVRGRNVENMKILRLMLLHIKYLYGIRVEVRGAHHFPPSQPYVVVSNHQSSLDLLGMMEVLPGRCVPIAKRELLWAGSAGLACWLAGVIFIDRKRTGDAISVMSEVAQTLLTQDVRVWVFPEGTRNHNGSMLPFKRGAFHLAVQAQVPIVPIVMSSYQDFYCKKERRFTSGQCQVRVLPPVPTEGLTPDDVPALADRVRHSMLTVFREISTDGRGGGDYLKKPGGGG
Sequence of UniProt P24752 (P24752 whole entry, looked up): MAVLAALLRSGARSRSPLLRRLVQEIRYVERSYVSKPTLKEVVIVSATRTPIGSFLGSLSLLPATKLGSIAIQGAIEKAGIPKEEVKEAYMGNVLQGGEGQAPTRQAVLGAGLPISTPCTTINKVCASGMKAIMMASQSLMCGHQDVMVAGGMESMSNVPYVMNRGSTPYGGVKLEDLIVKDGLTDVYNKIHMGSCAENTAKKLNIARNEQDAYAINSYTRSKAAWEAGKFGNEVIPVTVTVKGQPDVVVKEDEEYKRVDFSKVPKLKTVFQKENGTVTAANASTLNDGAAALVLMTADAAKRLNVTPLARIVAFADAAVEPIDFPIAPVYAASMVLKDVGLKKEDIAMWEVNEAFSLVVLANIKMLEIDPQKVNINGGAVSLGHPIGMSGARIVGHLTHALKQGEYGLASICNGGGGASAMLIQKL
Sequence of UniProt Q6NXT1 (Q6NXT1 whole entry, looked up): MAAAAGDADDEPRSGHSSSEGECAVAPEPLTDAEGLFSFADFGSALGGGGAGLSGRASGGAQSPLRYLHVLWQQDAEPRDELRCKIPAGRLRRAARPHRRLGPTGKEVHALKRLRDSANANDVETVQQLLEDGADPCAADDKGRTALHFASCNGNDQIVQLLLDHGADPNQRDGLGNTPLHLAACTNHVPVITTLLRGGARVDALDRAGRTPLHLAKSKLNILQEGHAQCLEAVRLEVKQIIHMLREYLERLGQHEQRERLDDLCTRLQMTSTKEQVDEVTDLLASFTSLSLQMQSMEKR
Sequence of UniProt P54886 (P54886 whole entry, looked up): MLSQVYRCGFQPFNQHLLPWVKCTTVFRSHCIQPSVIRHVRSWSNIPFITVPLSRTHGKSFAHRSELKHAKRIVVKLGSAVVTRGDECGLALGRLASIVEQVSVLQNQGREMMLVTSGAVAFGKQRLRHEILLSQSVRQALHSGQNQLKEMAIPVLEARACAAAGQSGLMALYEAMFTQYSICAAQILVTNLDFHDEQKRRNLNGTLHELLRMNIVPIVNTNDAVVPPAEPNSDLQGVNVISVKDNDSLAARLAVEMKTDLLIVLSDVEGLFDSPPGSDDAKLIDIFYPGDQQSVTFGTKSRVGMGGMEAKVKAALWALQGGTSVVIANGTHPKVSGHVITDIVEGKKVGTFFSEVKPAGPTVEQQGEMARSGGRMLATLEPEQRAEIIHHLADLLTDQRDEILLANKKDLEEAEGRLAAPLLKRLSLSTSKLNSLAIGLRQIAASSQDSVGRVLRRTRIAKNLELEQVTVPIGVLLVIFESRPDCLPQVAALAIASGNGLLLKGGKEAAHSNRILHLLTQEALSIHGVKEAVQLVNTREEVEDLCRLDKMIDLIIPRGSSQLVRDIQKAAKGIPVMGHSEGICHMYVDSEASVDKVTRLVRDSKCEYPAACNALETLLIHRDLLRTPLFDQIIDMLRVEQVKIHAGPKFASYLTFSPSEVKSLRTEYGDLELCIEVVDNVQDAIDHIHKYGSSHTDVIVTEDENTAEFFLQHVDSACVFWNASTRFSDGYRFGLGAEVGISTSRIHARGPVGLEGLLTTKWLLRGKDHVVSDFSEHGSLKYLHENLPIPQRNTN

Consider ARL15 (UniProt Q9NXU5), for which the log2 fold change is -0.035 in [1]; 0.004 in test [2]; -0.009 in [3]; 0.011 in test [4]; 0.079 in test [5]; -0.033 in test [6]. Also, the log2 fold change in test [7] is 0.005; in test [8], 0.004; in test [9], -0.031; in [10] it was 0.038.

In the case of AKR1C2 (UniProt P52895), the log2 fold change in test [1] is 0.03; in test [2], -0.167; in test [3], 0.005; in test [4] it was 0.015; in [5], 0.006; in [6], 0.013. Besides, the log2 fold change in test [7] was -0.046; in test [8] it was -0.033; in test [9], 0.006; in [10] it was -0.024.

For the target ACAT1 (UniProt P24752), the log2 fold change is 0.011 in test [1]; 0.006 in test [2]; -0.015 in test [3]; 0.015 in test [4]; 0.017 in test [5]; -0.002 in test [6]. The log2 fold change in test [7] is -0.007; in test [8], -0.028; in [9], 0.015; in [10] it was 0.017.

Turning to APOBEC3C (UniProt Q9NRW3), the log2 fold change in test [1] was 0.054; in test [2], 0.058; in test [3] it was -0.029; in [4], 0.066; in [5], 0.056; in test [6], -0.017. Moreover, the log2 fold change in [7] is 0.015; in test [8], 0.031; in test [9] it was -0.003; in [10], 0.038.

For ABHD16A (UniProt O95870), the log2 fold change in test [1] was -0.009; in test [2] it was -0.047; in [3], 0.03; in test [4], 0.046; in test [5], -0.042; in test [6], 0.015. In addition, the log2 fold change is -0.016 in [7], 0.014 in test [8], 0.064 in [9] and -0.006 in test [10].

For the target AK1 (UniProt P00568), the log2 fold change in test [1] was -0.023; in test [2] it was 0.002; in [3], 0.014; in [4], -0.036; in test [5], 0.002; in [6] it was -0.004. In addition, the log2 fold change in test [7] was 0.047; in [8] it was 0.067; in test [9], -0.003; in test [10] it was -0.002.

With ALDH18A1 (UniProt P54886), the log2 fold change in test [1] was 0.029; in test [2], -0.039; in test [3], -0.017; in [4], 0.02; in [5], -0.015; in test [6] it was -0.016. In addition, the log2 fold change in [7] was -0.025; in test [8] it was -0.022; in test [9], 0.001; in test [10] it was -0.006.

Regarding ABL1 isoform 2 (UniProt P00519), the log2 fold change in test [1] is 0.026; in [2] it was -0.005; in test [3] it was -0.013; in [4], 0.026; in [5], -0.027; in [6], 0.033. The log2 fold change in test [7] was -0.022; in test [8], -0.035; in test [9], 0.015; in test [10], -0.01.

Consider ABHD11 (UniProt Q8NFV4), for which the log2 fold change in test [1] is -0.064; in [2], -0.049; in test [3] it was 0.001; in test [4], 0.057; in test [5] it was -0.008; in [6] it was 0.171. Besides, the log2 fold change in [7] was 0.011; in test [8], -0.047; in test [9] it was 0.015; in test [10], -0.014.

With ABCF2 isoform 2 (UniProt Q9UG63), the log2 fold change in test [1] is 0.046; in test [2] it was -0.029; in test [3] it was -0.049; in test [4], -0.025; in test [5], 0.01; in [6], 0.018. Moreover, the log2 fold change was -0.042 in [7], 0.049 in [8], 0.016 in test [9] and -0.047 in [10].

With AGPAT1 (UniProt Q99943), the log2 fold change is 0.012 in test [1]; 0.027 in test [2]; -0.145 in test [3]; 0.05 in test [4]; 0.028 in [5]; -0.023 in [6]. Also, the log2 fold change in test [7] was -0.01; in test [8] it was -0.019; in test [9] it was 0.01; in [10] it was 0.036.

Take ALDH1B1 (UniProt P30837): the log2 fold change is -0.064 in test [1]; 0.027 in test [2]; -0.035 in [3]; -0.004 in test [4]; 0.031 in [5]; 0.009 in test [6]. Besides, the log2 fold change in test [7] is 0.262 (active); in test [8], -0.025; in test [9], 0.048; in [10], 0.038.

For the target ANKRD54 (UniProt Q6NXT1), the log2 fold change in [1] was -0.005; in [2], 0.01; in [3] it was 0.122; in [4], -0.036; in test [5], 0.025; in test [6] it was 0.037. The log2 fold change in [7] is 0.02; in test [8], 0.008; in [9] it was -0.035; in test [10] it was 0.003.

In the case of ANKRD30B (UniProt Q9BXX2), the log2 fold change is 0.077 in test [1]; 0.106 in [2]; -0.053 in test [3]; -0.115 in test [4]; 0.005 in test [5]; -0.032 in test [6]. Also, the log2 fold change in test [7] is -0.047; in test [8], -0.006; in [9], 0.124; in test [10], 0.095.

Take ABHD17B (UniProt Q5VST6): the log2 fold change in test [1] is -0.08; in [2], -0.047; in test [3], -0.011; in test [4], 0.044; in test [5] it was -0.043; in test [6], 0. Further, the log2 fold change in test [7] was 0.021; in test [8], 0.064; in [9], -0.111; in test [10] it was 0.014.
